In PubChem BioAssay (NCATS) one finds Potency data, which are given here for 7 molecules.

Inconclusive results are not listed. Values without a mark were called inactive. Active and inactive are the calls of the source. The call rests on the fitted dose curve; in most records, active means well fitted curve in the direction sought with a large enough effect; inconclusive means small, poorly fitted or top-dose-only effect, or another doubt; inactive means no such curve, though single readings can be large; an effect the other way counts as inactive or inconclusive.

A short description of test [1]: qHTS of pediatric cancer cell lines to identify multiple opportunities for drug repurposing: Primary screen for SJ-GBM2 cells (AID 1347091). The essentials:
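Eight- or eleven-point concentration series, 48 h treatment at 37 degrees C in growth media; readout CellTiter-Glo luminescence. Potency and efficacy were taken from the concentration-response curves.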
In general terms: Quantitative high-throughput screening tests each substance at several concentrations.

Test [2] in a line: qHTS of pediatric cancer cell lines to identify multiple opportunities for drug repurposing: Primary screen for BT-37 cells (AID 1347094). Further: potency means the concentration at half of the fitted maximal effect. The procedure, abridged: (§1)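 Quantitative HTS format: each compound titrated (MIPE 11 points from 0.78 nM, NPC 8 points from 0.59 nM) onto cells plated 5 hours earlier. After 48 h at 37 degrees C, CellTiter-Glo luminescence was recorded.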
Test [3] is described as follows: qHTS of pediatric cancer cell lines to identify multiple opportunities for drug repurposing: Primary screen for NB-EBc1 cells (AID 1347095). The procedure, abridged:
as §1

Test [4] in a line: qHTS of pediatric cancer cell lines to identify multiple opportunities for drug repurposing: Primary screen for U-2 OS cells (AID 1347096). Further: nearly all actives have a fitted effect of over 50% in size. The essentials:
(§2)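 Cells (500-1,000/well) in growth media were settled 5 h at 37 degrees C, then given compounds for 48 h. Viability was read as CellTiter-Glo luminescence. Primary runs used MIPE at 11 points (0.78 nM-46 µM) and NPC at 8 points (0.59 nM-46 µM); follow-ups used 11 points.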

Test [5] in a line: qHTS of pediatric cancer cell lines to identify multiple opportunities for drug repurposing: Primary screen for Saos-2 cells (AID 1347097). Further: nearly all actives have a fitted effect of over 40% in size. Further: potency means the concentration at half of the fitted maximal effect. The essentials:
as §1

The nature of test [6]: qHTS of pediatric cancer cell lines to identify multiple opportunities for drug repurposing: Primary screen for SK-N-SH cells (AID 1347098). Further: nearly all actives have a fitted effect of over 65% in size. Further: potency means the concentration at half of the fitted maximal effect. The essentials:
(§3)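 Cells (500-1,000/well) rested 5 h, then received compounds for 48 h; metabolically active cells were measured by CellTiter-Glo luminescence. Final concentrations spanned up to 46 µM (MIPE, 11-point) or 0.59 nM-46 µM (NPC, 8-point) in primary screens, 11-point in follow-ups.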

Test [7] can be described thus: qHTS of pediatric cancer cell lines to identify multiple opportunities for drug repurposing: Primary screen for NB1643 cells (AID 1347099). Further: nearly all actives have a fitted effect of over 50% in size. Further: potency means the concentration at half of the fitted maximal effect. The procedure, abridged:
as §1

A short description of test [8]: qHTS of pediatric cancer cell lines to identify multiple opportunities for drug repurposing: Primary screen for BT-12 cells (AID 1347101). Further: nearly all actives have a fitted effect of over 25% in size. Further: potency means the concentration at half of the fitted maximal effect. The procedure, abridged: as §3
Test [9] in a line: qHTS of pediatric cancer cell lines to identify multiple opportunities for drug repurposing: Primary screen for Rh18 cells (AID 1347102). Further: nearly all actives have a fitted effect of over 65% in size. The procedure, abridged:
as §2

Test [10] in a line: qHTS of pediatric cancer cell lines to identify multiple opportunities for drug repurposing: Primary screen for OHS-50 cells (AID 1347103). Further: nearly all actives have a fitted effect of over 40% in size. Further: potency means the concentration at half of the fitted maximal effect. The procedure, abridged: as §3
Test [11] in a line: qHTS of pediatric cancer cell lines to identify multiple opportunities for drug repurposing: Primary screen for RD cells (AID 1347104). Further: nearly all actives have a fitted effect of over 55% in size. Further: potency means the concentration at half of the fitted maximal effect. The essentials: as §1
Test [12] can be described thus: qHTS of pediatric cancer cell lines to identify multiple opportunities for drug repurposing: Primary screen for MG 63 (6-TG R) cells (AID 1347105). Further: nearly all actives have a fitted effect of over 50% in size. Further: potency means the concentration at half of the fitted maximal effect. The essentials:
as §1

A short description of test [13]: qHTS of pediatric cancer cell lines to identify multiple opportunities for drug repurposing: Primary screen for control Hh wild type fibroblast cells (AID 1347106). Further: nearly all actives have a fitted effect of over 55% in size. Further: potency means the concentration at half of the fitted maximal effect. The procedure, abridged:
as §2

Test [14] is described as follows: qHTS of pediatric cancer cell lines to identify multiple opportunities for drug repurposing: Primary screen for Rh30 cells (AID 1347107). Further: series mostly up to about 46 µM; nearly all actives have a fitted effect of over 75% in size. The essentials:
as §2

Test [15] is described as follows: qHTS of pediatric cancer cell lines to identify multiple opportunities for drug repurposing: Primary screen for A673 cells (AID 1347092). Further: nearly all actives have a fitted effect of over 45% in size. Further: potency means the concentration at half of the fitted maximal effect. The procedure, abridged: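 Luminescence from CellTiter-Glo, taken after 15 min at room temperature, served as the proxy for metabolically active cells following 48 h treatment. Both potency and efficacy were taken from curves fitted to the titration data.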

A short description of test [16]: qHTS of pediatric cancer cell lines to identify multiple opportunities for drug repurposing: Primary screen for SK-N-MC cells (AID 1347093). Further: potency means the concentration at half of the fitted maximal effect. The essentials: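 Metabolically active cells were quantified by ATP-dependent luminescence (CellTiter-Glo, 15 min at room temperature) following 48 h treatment. Cells had been plated at 500-1,000 per well and settled for 5 h beforehand.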

A short description of test [17]: qHTS of pediatric cancer cell lines to identify multiple opportunities for drug repurposing: Primary screen for LAN-5 cells (AID 1347100). Further: potency means the concentration at half of the fitted maximal effect. The essentials:
as §2

The nature of test [18]: qHTS of pediatric cancer cell lines to identify multiple opportunities for drug repurposing: Confirmatory screen for NB1643 cells (AID 1347109). Further: nearly all actives have a fitted effect of over 45% in size. Further: potency means the concentration at half of the fitted maximal effect. The essentials:
as §2

Test [19] in a line: qHTS of pediatric cancer cell lines to identify multiple opportunities for drug repurposing: Confirmatory screen for A673 cells (AID 1347110).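 Further: cells exposed to compound for 48 h before the viability read; nearly all actives have a fitted effect of over 65% in size.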 Further: potency means the concentration at half of the fitted maximal effect. The procedure, abridged: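 qHTS titration format: primary MIPE 0.78 nM-46 µM (11 pts), NPC 0.59 nM-46 µM; confirmation 11 pts. 48 h, CTG luminescence.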
Test [20] in a line: qHTS of pediatric cancer cell lines to identify multiple opportunities for drug repurposing: Primary screen for Rh41 cells (AID 1347108).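 Further: series mostly up to about 46 µM; luminescence drop marks cytotoxic hits; nearly all actives have a fitted effect of over 70% in size.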 The procedure, abridged:
as §1

For the molecule `COc1ccc2c(c1OC)CN1CCc3cc4c(cc3C1C2)OCO4` (configuration not stated), the Potency entry in test [1], in test [3], in [4], in test [5], in [6] and in test [7] was “inactive” in each case. Moreover, the Potency result in test [9], in test [11], in test [12], in [13] and in [14] was “inactive” in each case. Further, the values for the Potency in test [2], in test [8] and in test [10] were 17200 nM (active), 15500 nM (active) and 17400 nM (active), respectively.
In the case of `C[C@H]1O[C@@H](O[C@H]2[C@@H](O)C[C@H](O[C@H]3[C@@H](O)C[C@H](O[C@H]4CC[C@@]5(C)[C@H](CC[C@@H]6[C@@H]5CC[C@]5(C)[C@@H](C7=CC(=O)OC7)CC[C@]65O)C4)O[C@@H]3C)O[C@@H]2C)C[C@H](O)[C@@H]1O`, the Potency in test [15] is 13.3 nM (active); in test [16], 5.3 nM (active); in [2], 9.8 nM (active); in test [6] it was 86.4 nM (active); in test [7], 29.9 nM (active); in test [17] it was 47.3 nM (active). Also, the Potency was 21.9 nM (active) in test [8]; 11 nM (active) in test [10]; 7.5 nM (active) in test [11]; 5.3 nM (active) in test [12]; 841 nM (active) in test [13]; 329 nM (active) in test [18]. Moreover, the Potency in test [19] is 465 nM (active). The Potency entry in test [14] is “inactive”.
Regarding `CCC(COC(=O)c1cc(OC)c(OC)c(OC)c1)(c1ccccc1)N(C)C` (configuration not stated), the Potency result in test [15], in [16], in test [2], in test [3], in [4] and in test [5] was “inactive” each time. In addition, the Potency entry in test [7], in [9], in [11], in [12], in [13] and in test [14] was “inactive” in each case.
In the case of `COC[C@@H](NC(C)=O)C(=O)NCc1ccccc1`, the Potency entry in [1], in test [15], in test [2], in test [3], in test [4] and in test [5] was “inactive” throughout. The Potency result in test [6], in test [17], in [8], in test [9], in test [10] and in [11] was “inactive” each time. The Potency entry in [12], in test [13], in test [14], in [18] and in test [19] was “inactive” each time.
For `c1ccc2c(c1)OCC(C1=NCCN1)O2` (configuration not stated), the Potency in [15] was 13300 nM (active); in [16] it was 18800 nM (active); in test [5], 23700 nM (active); in test [7], 23700 nM (active); in [17], 26600 nM (active); in [8], 19500 nM (active). Also, the Potency in test [11] was 21100 nM (active). For the same molecule, the Potency result in test [4] and in test [14] was “inactive” each time.
With `O=C1CC[C@@]2(O)[C@H]3Cc4ccc(O)c5c4[C@@]2(CCN3CC2CC2)[C@H]1O5`, the Potency entry in [1], in [15], in [2], in [3], in [4] and in [6] was “inactive” in each case. In addition, the Potency entry in test [17], in test [8], in test [9], in [10], in [11] and in test [12] was “inactive” in each case. For the same molecule, the Potency entry in test [13], in test [14] and in test [20] was “inactive” throughout.
For `COc1ccc(C(CN(C)C)C2(O)CCCCC2)cc1` (configuration not stated), the Potency result in test [1], in [15], in [2], in test [3], in [4] and in test [6] was “inactive” in each case. Also, the Potency entry in test [7], in [17], in test [8], in [9], in [10] and in [11] was “inactive” throughout. Further, the Potency result in [12], in test [13], in test [14] and in test [20] was “inactive” each time.
